Shiga inhibitor = Shiga toxin inhibition | Vero cells, Shiga toxin protein synthesis inhibition reporter | inhibition, % at 38.7 µM | hit rate 9.2% among 290,000 | AID 2315; in the data active = inhibition mostly above about 28%, no sharp cut-off; inactive = mostly below about 43%; also: 0% is about no effect
NS1 function inh = inhibitors of influenza NS1 protein function. Potency, µM (doses to about 46.1 µM), inactives show at the highest dose activity, positive = more growth. hit rate 0.4% among 270,000. AID 2326; calls by dose curve; also: potency is read from the fitted curve at half-maximal effect; actives are rising curves; nearly all actives have a fitted effect of over 50% in size
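Compounds were scored for reversing the slow growth caused by influenza A NS1 in S. cerevisiae, measured by optical density at 600 nm. Assay medium contained 2% galactose at pH 6.0; NS1-free yeast of the same strain were the positive control.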
Pf growth 48h = P. falciparum growth inhibition at 48 hours (one generation) | P. falciparum luciferase growth in erythrocytes, 48 h | Potency, µM (doses to about 28.7 µM), for inactives: at the top dose activity change, negative = inhibition, hits mostly inhibitors | hit rate 5.9% among 310,000; also: potency is read from the fitted curve at half-maximal effect; % is scaled to controls: 0 for no effect and ±100 for the full control effect
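Read-out is firefly luciferase luminescence from an integrated reporter in P. falciparum, so falling signal marks reduced parasite growth. Infected erythrocytes were at 2% hematocrit and 0.1% parasitemia (final) in Albumax-supplemented RPMI 1640.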
Cycloheximide cs = counter-screen for Shiga toxin inhibitors: cycloheximide protein synthesis inhibition. cell reporter, cycloheximide protein synthesis inhibition counterscreen. max response, %. hit rate 12% among 300,000. AID 2314; in the data active = max response mostly above about 13%, no sharp cut-off; inactive = mostly below about 14%; also: read at 38.3 µM for the half of the compounds with a filed dose; 0% is about no effect
Pf growth 96h = P. falciparum growth inhibition at 96 hours; P. falciparum luciferase reporter growth, 96 h; Potency, µM (series often up to 28.7 µM), inactives show top-dose activity change, negative = inhibition, usual class: inhibitors; hit rate 6.9% among 320,000; also: potency is read from the fitted curve at half-maximal effect; % is scaled to controls: 0 for no effect and ±100 for the full control effect
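Infected RBCs, 2% Hct / 0.05% parasitemia final; luciferase-reporter P. falciparum; cpd 96 h, 37 C, 5% CO2; luciferase detection reagent; luminescence.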
FBPA Giardia inh = Giardia lamblia aldolase inhibition. A8B2U2. purified Giardia FBPA. Potency, µM (highest dose often 59.6 µM), for inactives: top-dose activity, negative = inhibition, actives largely listed as inhibitors. hit rate 0.71% among 290,000; also: potency is read from the fitted curve at half-maximal effect; % is scaled to controls: 0 for no effect and ±100 for the full control effect; nearly all actives have a fitted effect of over 55% in size
Target sequence (A8B2U2 whole entry, looked up): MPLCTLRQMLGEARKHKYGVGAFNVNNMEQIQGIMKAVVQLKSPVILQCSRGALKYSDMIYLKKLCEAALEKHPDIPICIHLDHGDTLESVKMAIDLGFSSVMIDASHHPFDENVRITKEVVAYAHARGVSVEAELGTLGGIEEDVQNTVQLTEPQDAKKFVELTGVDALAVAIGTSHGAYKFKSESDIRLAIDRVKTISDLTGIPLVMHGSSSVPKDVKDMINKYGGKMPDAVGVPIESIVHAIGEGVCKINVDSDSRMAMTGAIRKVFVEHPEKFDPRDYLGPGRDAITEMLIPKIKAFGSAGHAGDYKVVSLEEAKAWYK
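40 nM FBPA preincubated 10 min at RT with compound (up to 57.5 uM final), then substrate plus GAPDH/TPI/NAD/arsenate coupling and diaphorase/resazurin added. Fluorescence read after 20 min at RT, 525/598 nm.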
* hit, by the source's call; ? = inconclusive; . = no result given; [ ] = another dose, or the depositor's remark. An excerpt weighted towards active compounds, which were near 21% of everything screened. Unless noted, calls follow the shape of the dose curve; as a rule, active = well fitted curve in the direction sought with a large enough effect; inconclusive = small, poorly fitted or top-dose-only effect, or another doubt; inactive = no such curve, though single readings can be large; an effect the other way counts as inactive or inconclusive.

SMILES	Shiga inhibitor	NS1 function inh	Pf growth 48h	Cycloheximide cs	Pf growth 96h	FBPA Giardia inh
COCCCN1C(=O)c2ccc(C(=O)OCC(=O)N(CCC#N)c3cc(C)cc(C)c3)cc2C1=O	.	.	1%	.	29%	.
O=C(CN1CCN(Cc2ccccc2Cl)CC1)N/N=C/C=C\c1ccccc1[N+](=O)[O-]	-12	8%	5%	-2	0%	6%
O=C(NCCc1nccs1)C1CCC(=O)N(Cc2cccc(C(F)(F)F)c2)C1 (stereo not given)	-8	2%	?	-1	23%	-4%
O=C(Nc1ccccc1N1CCOCC1)c1cccs1	-3	-1%	7%	-2	?	1%
COC(=O)/C=C/C1c2ccccc2C(OC)C1C (stereo not given)	.	.	.	.	.	-1%[12.9 µM]
O=C(Nc1ccccc1)C1CCCN(C(=O)c2ccc(Cl)cc2)C1 (stereo not given)	29	.	24%	2	9%	1%
O=C(CSc1nc2ccc(Nc3nc(N4CCOCC4)nc(N4CCOCC4)n3)cc2s1)N1CCOCC1	-9	9%	-1%	-2	-7%	-7%
CC(=O)OC1CC[C@]2(C)C(CC(OC(C)=O)[C@]3(C)C2CC[C@@]2(C)C(c4ccoc4)OC(=O)C4O[C@]432)C1(C)C (stereo not given in full)	.	.	.	.	.	-1%
COc1cccc(C(=O)NCCN2CCN(c3ccccc3)CC2)c1	.	10%	-1%	-2	25%	?
O=C(COC(=O)c1ccc(OC(F)F)cc1)NCCCN1CCCC1=O	-15	2%	16%	-2	31%	6%
Cc1noc(NS(=O)(=O)c2ccc(NC(=O)CSc3nc4c(cc3C#N)CCCC4)cc2)c1C	-4	-95%	.	-3	?	28%
NC(=O)c1ccccc1OCC(=O)N1CCCC1c1ccc2c(c1)OCCCO2 (stereo not given)	.	.	?	.	-6%	.
Cc1ccc(S(=O)(=O)O/N=C2\CCCc3ccccc32)cc1	-5	-1%	.	-5	-4%	?
Cc1ccc(C(=O)NCC(=O)Nc2ncccc2C)s1	.	.	37%	.	56%	.
CC(c1ccco1)N(C(=O)c1ccccc1NS(=O)(=O)c1ccc(Cl)c([N+](=O)[O-])c1)c1ccccn1 (stereo not given)	39*	-16%	-1%	-3	?	3%
CCc1ccc(NC(=O)c2onc(C)c2Cl)cc1	56*	-19%	.	59*	25%	-4%
CN(C(=O)c1ccccn1)c1nnc(-c2cccnc2)s1	32	0%	15%	54*	-1%	-8%
CSCCNC(=O)c1ccc2nc(C3CCCCC3)oc2c1	86*	-63%	?	20*	?	6%
CCS(=O)(=O)Nc1ccc(C2=NN(S(=O)(=O)CC)C(c3cccs3)C2)cc1 (stereo not given)	20	18%	6%	-7	?	.
COc1ccc(-c2coc3cc(O)ccc3c2=O)c(OC)c1O	.	.	.	.	.	-10%
COc1ccc(C)cc1NC(=O)COC(=O)c1ccc2c(c1)OCO2	.	.	-12%	.	5%	.
C=CCn1c(C(C)NC(=O)C(C)(C)C)nc2ccccc21 (stereo not given)	0	0%	2%	-1	?	-1%
CCN(CC(=O)NC(C)C)C(=O)[C@@H](NC(=O)c1ccco1)C(C)C	-8	.	-4%	-1	11%	5%
O=C(NNC1=Nc2ccccc2SC1)c1cccc([N+](=O)[O-])c1	14	-3%	?	0	10µM*	12%
Cc1noc(C(=O)Nc2cccnc2Cl)c1Cl	6	-2%	54%	15	24%	6%
SMILES	Shiga inhibitor	NS1 function inh	Pf growth 48h	Cycloheximide cs	Pf growth 96h	FBPA Giardia inh
O=C(CN1C(=O)/C(=C/c2ccco2)SC1=S)NC1CCS(=O)(=O)C1 (stereo not given)	-18	10%	22%	1	?	?
CCc1nc(CN(C)C(=O)C2CCC(=O)N(Cc3cccc(F)c3)C2)no1 (stereo not given)	16	-11%	-17%	1	-11%	9%
CC1CN(C(=O)Nc2ccc3c(c2)OCO3)CC(C)O1 (stereo not given)	50*	-10%	.	45*	67%	-10%
CCOC(=O)c1cc(C)n(Cc2cccc(OC)c2OC)c1C	-16	-22%	?	-4	2.3µM*	-2%
Cn1c(NC(=O)CCC2CCCCC2)cc(=O)n(C)c1=O	113*	-54%	.	71*	?	3%
Cc1nnc(OCc2nc3ccccc3n2C)c2ccccc12	68*	-3%	50%	33*	13%	-1%
